Source: PubChem
The list is not random: actives were taken first. Their share in the collection is about 7.9%.
HT1080NT lethal: qHTS for induction of synthetic lethality in tumor cells producing 2HG: qHTS for the HT-1080-NT fibrosarcoma cell line; HT-1080-NT fibrosarcoma viability, CellTiter-Glo ATP luminescence, 48 h; Potency, µM (series often up to 46.1 µM), for the others: at the highest dose activity, negative = less viability, most hits filed as cytotoxic; 360,000 tested, 1.6% active; AID 686970, 2013;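 note: NT is the 2HG producing partner of a matched IDH1 knockdown line; 0% = DMSO-treated cells and -100% = media-only wells without cells; nearly all actives have a fitted effect of over 55% in size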
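Fibrosarcoma NT cells, 750 per well in 5% FBS RPMI, were exposed to compound for 48 hours. Viability: CellTiter-Glo luminescence.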
KB-V1 MDR tox: qHTS assay for MDR1-selective chemotherapeutics: Primary screen using the drug-selected MDR subline cells KB-V1; Potency, µM (top dose mostly 46.1 µM), hits mostly cytotoxic; 400,000 tested, 3.4% active; KB-V1 MDR cells viability, CellTiter-Glo, 72 h; note: % is set by controls: 0 for no effect and ±100 for the full control effect; nearly all actives have a fitted effect of over 60% in size
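Following 72 h at 37 degrees C with compound, KB-V1 cell viability was read by CellTiter-Glo luminescence, medium being phenol-red-free DMEM plus 10% FBS; concentration-response parameters came from normalized, curve-fitted qHTS data.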
SW480 rerep: A quantitative high throughput screen for small molecules that induce DNA re-replication in SW480 colon adenocarcinoma cells | SW480 DNA re-replication, Hoechst DNA content imaging, 48 h | Potency, µM (titrated, usually from 46.1 µM), for the others: top-dose re-replication activation, usual class: activators | 340,000 tested, 1.8% active | AID 624297, 2012; note: % of control where 0% means no effect; nearly all actives have a fitted effect of over 55% in size
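Readout is total intensity of Hoechst-stained nuclei, excited at 405 nm and collected at 500-530 nm. Compound treatment lasted 48 hr at 37 C in 5% CO2 before staining.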
KB-3-1 tox: qHTS assay for MDR1-selective chemotherapeutics: Primary screen using the parental adenocarcinoma cell KB-3-1; 400,000 tested, 1.4% active; Potency, µM (titrated, usually from 46.1 µM), hits mostly cytotoxic; KB-3-1 viability, CellTiter-Glo ATP luminescence, 72 h; note: % is set by controls: 0 for no effect and ±100 for the full control effect; nearly all actives have a fitted effect of over 60% in size
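Luminescent ATP read-out (CellTiter-Glo) measures survival of drug-naive KB-3-1 cells after 72 h compound exposure at 37 °C. Titration series was screened from lowest to highest concentration, with DMSO vehicle plates as background controls.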
MCF10A rereplic: A quantitative high throughput screen for small molecules that induce DNA re-replication in MCF 10a normal breast cells. MCF 10A DNA re-replication, Hoechst nuclear intensity, 48 h. AID 624296, 2012. 350,000 tested, 2.9% active. Potency, µM (titrated, usually from 46.1 µM), inactives show at the highest dose activity, positive = re-replication, usual class: activators; note: % of control where 0% means no effect; nearly all actives have a fitted effect of over 50% in size
HT1080 IDH1KD tx: qHTS for induction of synthetic lethality in tumor cells producing 2HG: qHTS for the HT-1080-IDH1KD cell line. Potency, µM (doses to about 46.1 µM), inactives show at the highest dose activity, negative = toxicity, usual class: cytotoxic. AID 686971, 2013. HT-1080 IDH1 knockdown viability, ATP luminescence, 48 h. 360,000 tested, 2% active;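 note: 0% = DMSO wells and -100% = cell-free medium wells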
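Knockdown cells (IDH1KD HT-1080) received compounds 2 h after plating at 750 cells/well and were kept 48 h at 37 °C in 5% FBS RPMI. A CellTiter-Glo luminescence read gave % activity for curve fitting.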
An asterisk follows results filed as active; i = inactive; u = inconclusive; x = no result given; ! = not confirmed by another sample; [ ] = dose if it differs, or a comment. Calls come from the whole dose curve; as a rule, active = well fitted curve in the direction sought with a large enough effect; inconclusive = small, poorly fitted or top-dose-only effect, or another doubt; inactive = no such curve, though single readings can be large; an effect the other way counts as inactive or inconclusive. Potency is the fitted concentration of half-maximal effect.

SMILES	HT1080NT lethal	KB-V1 MDR tox	SW480 rerep	KB-3-1 tox	MCF10A rereplic	HT1080 IDH1KD tx
COC(=O)c1ccc(CNC(=O)c2ccc(OC)c(S(=O)(=O)NC3CCCC3)c2)cc1	-4%	i	-14%	i	16%	1%
COc1cccc(/C(O)=C/c2nc3ccc(C(=O)NCCc4ccc(Cl)cc4)cc3[nH]c2=O)c1	18µM*	u	12µM*	21µM*	8.2µM*	u
CSc1ccc(/C=C/C(=O)OCC(=O)N2CCN(c3ccccc3)CC2)cc1	8%	i	-12%	i	-8%	8%
CCn1c(COc2ccccc2)nnc1SCC(=O)Nc1cc(C)ccc1OC	8%	15µM*	-1%	i	-2%	-24%
Oc1cccc(C2c3[nH]c4ccccc4c3CCN2Cc2ccoc2)c1 (stereo not given)	1%	i	-10%	i	19%	-3%
N#Cc1ccc(CSc2nnc(-c3ccncc3)n2CCc2ccccc2)cc1	23µM*	u	10%	u	8%	u
Cc1nc2sc(C(N)=O)c(N)c2c2c1CCCC2	-22%	21µM*	u	i	u	-4%
O=C(Cn1cnc2ccccc2c1=O)N1CCN(Cc2ccccc2)CC1	-1%	23µM*	-5%	i	-4%	-2%
Cc1cccn2c(=O)c3cc(S(=O)(=O)c4ccc(F)cc4)c(=N)n(Cc4ccco4)c3nc12	u	i	u	i	u	23µM*
COc1ccc(C2c3ccc4ccccc4c3Oc3ncn(CCCO)c(=N)c32)cc1 (stereo not given)	18µM*	i	u	i	u	u
COc1ccc(NC(=O)c2oc3ccccc3c2NC(=O)Cc2coc3ccc(C)cc23)cc1	x	i	x	i	x	x
COc1c2c(c(OC)c3c1c(=O)c1ccccc1n3C)OCO2	12%	u	u	i	11%	-4%
O=C(Cc1cccs1)N/N=C/C(Br)=C/c1ccccc1	u	i	14%	i	18µM*	u
O=C(/C=C/c1ccco1)Nc1cccc(NC(=O)/C=C/c2ccco2)n1	0%	i	2%	i	u	12%
Cc1ccc(Cl)c(NC(=O)COC(=O)c2nn(C)c(=O)c3ccccc23)c1Cl	3%	u	1%	i	4%	15%
Cc1ccc(NC(=S)NC(=O)c2ccc(-c3ccc(Cl)cc3)o2)c(O)c1	u	u	7%	u	u	u
Cc1nnc(SCC(=O)Nc2sc3c(c2C(N)=O)CCC(C)C3)[nH]c1=O (stereo not given)	-1%[9.24 µM]	i	10%	u	-3%	8%
CCc1cccc(C)c1NC(=O)CC1Oc2ccc(C)cc2NC1=O (stereo not given)	10%	i	2%	i	-3%	5%
CC1(C)CC(=O)C(N=Nc2ccc(-c3ccccc3)cc2)=C(O)C1	4%	i	-61%	i	0.73µM*	10%
CC1(C)NC(=O)N(CCCOc2ccc(Br)cc2Cl)C1=O	3%	u	-3%	i	-8%	-23%
COCCNC(=O)[C@H](CSCc1ccccc1)N1Cc2ccccc2C1=O	3%	9.2µM*	-7%	i	-2%	0%
COc1ccc(-c2cc(C(F)F)n3ncc(C(=O)N4CCSCC4)c3n2)cc1	-5%	i	5.2µM*	i	u	-11%
COc1ccc(CNCC(O)COc2ccc(C(C)(C)c3ccccc3)cc2)cc1 (stereo not given)	21µM*	u	u	u	u	16µM*
Cc1ccc(NC(=O)c2cc(NC(=O)c3ccccc3C(=O)O)ccc2N2CCCCC2)cc1	-6%	i	-15%	i	-54%	3%
O=C(NCCCN=C1NS(=O)(=O)c2ccccc21)c1ccc(S(=O)(=O)N2CCCCC2)cc1	u	i	u	21µM*	23µM*	u
SMILES	HT1080NT lethal	KB-V1 MDR tox	SW480 rerep	KB-3-1 tox	MCF10A rereplic	HT1080 IDH1KD tx
Cc1ccc(NS(=O)(=O)c2cc([N+](=O)[O-])ccc2NNC(=S)Nc2cc(C)ccc2C)c(C)c1	u	2.9µM*	u	21µM*	u	u
COc1ccc(C2=Nn3c(nnc3-c3ccccc3Cl)SC2)cc1OC1CCOC1 (stereo not given)	x	u	u	13µM*	u	x
CCc1nnc(NC(=O)C2CCN(c3ncnc4sc(C)c(C)c34)CC2)s1	4%	u	-12%	i	2%	6%
COc1ccc(Cn2cc(CN3CC(N4CCN(C)CC4)CS3(=O)=O)nn2)cc1 (stereo not given)	23%	i	x	i	x	12%
CC(O)Cn1c(=O)c2c(nc(Br)n2Cc2ccccc2)n(C)c1=O (stereo not given)	14µM*	i	-10%	i	-3%	20µM*
N=c1c(S(=O)(=O)c2ccccc2)cc2c(=O)n3ccccc3nc2n1Cc1ccco1	-23%	i	18%	i	1%	-19%
CCOC(=O)C1CCN(C(=O)C2CCN(S(=O)(=O)N3CCC4(CC3)OCCO4)CC2)CC1	4%	i	-3%	i	1%	0%
O=C(CCC1CCCCC1)NNC(=O)c1cnccn1	-1%	u	2.9µM*	i	u	-19%
CCOc1ccc(CNC(=O)c2cc3c(s2)-c2ccccc2OC3)cc1	x	i	x	i	x	x
COc1ccc(C2CCCN2CC(O)COc2ccccc2C(C)C)cc1 (stereo not given)	21µM*	u	u	i	u	21µM*
C=CCn1c(SCc2nc3sc4c(c3c(=O)[nH]2)CCCC4)nc2ccccc2c1=O	4%	2.1µM*	-1%	i	10µM*	1%
CCOC(=O)N1CCN(C(=S)NC(=O)c2cc(Br)ccc2Cl)CC1	10%	i	-4%	i	4%	3%
O=C(CN1CCSC1=NCc1ccccc1)c1ccc(Cl)cc1	-3%	16µM*	-75%	i	-3%	0%
CC(C)CC(=O)NC(=S)Nc1ccc(S(=O)(=O)NC(C)(C)C)cc1	-15%	15µM*	3%	i	5%	-12%
CC(C)C1=NN(C(=O)c2cccnc2)C(O)(C(F)(F)F)C1 (stereo not given)	6%	i	2%	i	u	-2%
N#CC(CC(=O)c1ccc(Cl)cc1)c1ccccc1 (stereo not given)	-2%	16µM*	-3%	i	1%	-4%
